Bioassay records as filed in PubChem.
Sampled rows, rich in hits. Any-hit rate of the full collection: about 3.6%.
Epigenetic reg = regulators of epigenetic silencing causing reporter derepression in mouse cells; murine LDR cells, GFP reporter derepression, 30 h; Potency, µM (doses to about 53.9 µM), inactives show top-dose GFP activation, hits mostly activators; hit rate 0.2% among 280,000; AID 1865; also: potency is read from the fitted curve at half-maximal effect; % of control where 0% means no effect; nearly all actives have a fitted effect of over 60% in size
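Murine LDR cells carrying a silenced, genomically integrated CMV-driven GFP reporter were exposed to compound for 30 hours at 37 C. After PBS washes, GFP-positive cells (20–120 um objects) were counted by laser-scanning microplate cytometry.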
IMPase Li cell = cell-permeable IMPase inhibitors with lithium potentiation; CHO-M1 cells, IP1 TR-FRET (IP-One), carbachol + lithium; Potency, µM (titrated, usually from 59.4 µM), inactives show at the top dose activity, negative = IMPase inhibition, actives largely listed as inhibitors; hit rate 0.35% among 210,000;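 also: IP1 builds up when IMPase is blocked and the TR-FRET signal falls; potency is read from the fitted curve at half-maximal effect; plate controls were basal vehicle for no effect and high inhibitor control for full effect; nearly all actives have a fitted effect of over 50% in size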
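CHO-M1, 2000 cells/well, 16–30 h culture; cpd + low Li+, 30 min 37C; lysis with d2-IP1/Eu-anti-IP1 Ab, 10 min RT; TR-FRET 665/620 ratio and 620 channel; AC50 via Hill.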
Sfp PPTase inh = blocks B. subtilis Sfp PPTase activity. Potency, µM, without a hit: largest response in the series, negative = inhibition, most hits filed as inhibitors. hit rate 3.5% among 310,000. Biochemical Sfp PPTase activity, qHTS. AID 1490. Q9F4F7;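 also: the enzyme is Sfp with the accession as filed and its product quenches rhodamine fluorescence; potency is read from the fitted curve at half-maximal effect; 0% = enzyme reaction without inhibitor and -100% = no enzyme wells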
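Compounds were incubated with enzyme (final 15 nM) for 15 min at room temperature before substrate addition started the reaction. Fluorescence at 525 nm excitation, 598 nm emission was recorded immediately and after 30 minutes.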
GCN5L2 inh = inhibitors of human GCN5L2 histone acetyltransferase. Q92830. GCN5L2 HAT assay, ThioGlo1 CoA-SH fluorescence. Potency, µM (series often up to 58.9 µM), for the others: at the top dose activity change, negative = inhibition, actives largely listed as inhibitors. hit rate 0.21% among 390,000. AID 504327; also: potency is read from the fitted curve at half-maximal effect; % is scaled to controls: 0 for no effect and ±100 for the full control effect
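Enzyme at 20nM final was mixed with library compounds for 15 min at room temperature. Peptide H3(1-25) at 75uM, acetyl-CoA at 70uM and ThioGlo1 at 50uM were then added. Plates were read immediately and after 20 min (Ex340nm/Em540nm).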
NPSR antag = antagonists of human neuropeptide S receptor cAMP signaling | CHO-NPSR cells, cAMP TR-FRET, antagonist mode | hit rate 1% among 220,000 | Q6W5P4 | AID 1461 | Potency, µM (doses to about 38.3 µM), inactives show at the highest dose activity change, negative = inhibition, usual class: inhibitors; also: potency is read from the fitted curve at half-maximal effect; % is scaled to controls: 0 for no effect and ±100 for the full control effect; nearly all actives have a fitted effect of over 50% in size
Target sequence (Q6W5P4 whole entry, looked up): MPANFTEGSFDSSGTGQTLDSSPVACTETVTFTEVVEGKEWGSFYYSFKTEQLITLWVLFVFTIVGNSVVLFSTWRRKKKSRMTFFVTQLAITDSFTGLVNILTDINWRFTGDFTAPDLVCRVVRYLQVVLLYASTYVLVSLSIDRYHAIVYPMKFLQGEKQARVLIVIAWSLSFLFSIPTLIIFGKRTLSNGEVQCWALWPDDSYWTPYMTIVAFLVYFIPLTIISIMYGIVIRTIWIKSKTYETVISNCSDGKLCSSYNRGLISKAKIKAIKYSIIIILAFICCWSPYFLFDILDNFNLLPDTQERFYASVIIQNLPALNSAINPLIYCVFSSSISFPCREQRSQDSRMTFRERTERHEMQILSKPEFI
JMJD2E inh = blocks human JMJD2E demethylase activity; B2RXH2; JMJD2E catalytic domain, FDH-coupled NADH fluorescence (FDH is formaldehyde dehydrogenase); Potency, µM (titrated, usually from 57.1 µM), for inactives: at the top dose activity change, negative = inhibition, actives largely listed as inhibitors; hit rate 1.6% among 230,000; AID 2147; active = well fitted inhibition curve with a large enough effect, not every such curve was filed as active; inconclusive = small, poorly fitted or top-dose-only effect, or another doubt; inactive = no such curve, though single readings can be large or run the other way;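 also: potency is read from the fitted curve at half-maximal effect; 0% = wells with enzyme and -100% = buffer wells without enzyme; nearly all actives have a fitted effect of over 50% in size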
Sfp PPTase conf = confirmation of Bacillus subtilis Sfp PPTase inhibitors; hit rate 79% among 380; Sfp PPTase enzymatic assay, qHTS titration; shares compounds with Sfp PPTase inh; Potency, µM (highest dose often 114 µM), for inactives: at the highest dose activity change, negative = inhibition, hits mostly inhibitors;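 also: potency is read from the fitted curve at half-maximal effect; plate controls were uninhibited Sfp reaction for no effect and no enzyme control for full effect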
Target sequence (Q9F4F7 whole entry, looked up): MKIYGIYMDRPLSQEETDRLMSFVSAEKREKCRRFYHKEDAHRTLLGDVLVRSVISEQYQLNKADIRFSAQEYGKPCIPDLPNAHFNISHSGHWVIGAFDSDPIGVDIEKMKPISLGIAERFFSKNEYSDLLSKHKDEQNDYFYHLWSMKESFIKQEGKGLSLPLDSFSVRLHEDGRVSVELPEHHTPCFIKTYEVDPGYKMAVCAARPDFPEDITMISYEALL
Sfp PPTase gel = Blocks Sfp PPTase activity, gel read-out. Potency, µM, actives largely listed as inhibitors. hit rate 20% among 210. shares compounds with Sfp PPTase inh. purified Sfp, gel-based phosphopantetheinylation read-out;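 active = potency below 100 µM; inconclusive = dose-dependent response but potency above 100 µM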;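 also: band intensities scaled against SCH202676 control wells before curve fitting; potency is an IC50 for inhibitors of Sfp transfer activity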
The depositor's hits bear a star; i = inactive; ? = inconclusive; · = no result given; ! = repeats disagree; [ ] = remark or other dose. Unless noted, calls follow the shape of the dose curve; as a rule, active = well fitted curve in the direction sought with a large enough effect; inconclusive = small, poorly fitted or top-dose-only effect, or another doubt; inactive = no such curve, though single readings can be large; an effect the other way counts as inactive or inconclusive.

SMILES	Epigenetic reg	IMPase Li cell	Sfp PPTase inh	GCN5L2 inh	NPSR antag	JMJD2E inh	Sfp PPTase conf	others
CCc1ccc(NC(=O)Nc2cc(C(=O)NCC3CCCO3)ccc2N2CC3CC(C2)c2cccc(=O)n2C3)cc1 (centres undefined)	·	·	10%	-5%	·	·	·
C/C(CCN1CCc2nc(-c3ccccc3)c(-c3ccccc3)cc2C1)=N\O[C@@H](C)CN1CCCCc2nc(C)c(C)cc21	2%[10.1 µM]	·	5%	·	·	·	·
CCN(CC)CCOCCOC(=O)C1(c2ccccc2)CCCC1	-1%	34%	50µM*!	-5%	6%[46.1 µM]	?	?	Sfp PPTase gel=i
CCOC(=O)c1nn(-c2ccccc2C)c(=O)c2c(N)scc12	-1%	-2%	3.2µM*	-27%	-12%	?	15µM*
CN1CCN2c3ccccc3Cc3ccccc3C2C1 (centres undefined)	2%	25%	45µM*!	-1%	1%	5%	?	Sfp PPTase gel=?
OCCn1c(CSc2nnc(-c3ccco3)n2-c2ccccc2)nc2ccc(Cl)cc21	-1%	20%[38.3 µM]	4µM*	-15%	-5%[46.1 µM]	-10%	12µM*	Sfp PPTase gel=i
c1csc(-c2nn3c(C4COc5ccccc5O4)nnc3s2)c1 (centres undefined)	-5%	11%	7.9µM*	-16%	-19%[46.1 µM]	32µM*	24µM*
CCOC(=O)c1ccc(NC(=O)c2c(NC(=O)CCC(=O)O)sc3c2CCCCC3)cc1	1%	-2%	11µM*	-2%	13%	-6%	12µM*	Sfp PPTase gel=i
COCC(=O)C(C(=O)OC)[C@H](CCc1ccccc1)NC(=O)OC (some centres undefined)	0%	12%	-13%	·	·	3%	·
Clc1ccc(Cn2c(CN3CCCC3)nc3ccccc32)cc1	0%	-5%	79µM*!	-1%	?	8%	-2%	Sfp PPTase gel=i
Cc1nc(NCc2ccccc2)c2nc(-c3ccccc3)n(CCN3CCOCC3)c2n1	2%	5%	7%	·	·	?	·
COCCNC(=O)CSc1nc(-c2ccccc2C)nc2c1c(=O)n(C)c(=O)n2C	1%	·	·	-4%	·	·	·
Fc1ccccc1C1CC(c2ccco2)=Nc2ccccc2S1 (centres undefined)	?	·	3.5µM*	-11%	-30%	28µM*	33µM*	Sfp PPTase gel=i
CCN(Cc1ccccc1)S(=O)(=O)c1cc(C(=O)Nc2cc(Cl)cc(Cl)c2)ccc1F	1%	·	·	-7%	·	·	·
COc1ccc(-c2noc(CSc3nc4sc(C)c(C)c4c(=O)n3-c3ccccc3)n2)cc1	1%	-16%	4µM*	-11%	-14%	7%	4.7µM*	Sfp PPTase gel=i
CCCCc1ccc(Nc2cc(C)nc(-n3nc(C)cc3C)n2)cc1	-4%	·	·	?	·	·	·
O=C(O)COCc1nc2ccccc2s1	-3%	·	25µM*	4%	7%	3%	-13%	Sfp PPTase gel=?
CCc1ccc(-n2c(=O)c3c4c(sc3n(Cc3cc(=O)n5c(C)cccc5n3)c2=O)CCC4)cc1	-2%	·	·	0%	·	·	·
CCCNC(=S)NCCN1CCCCC1	-1%	9%	?	-3%	-6%[46.1 µM]	?	·
O=C(Nc1cccc(Cl)c1Cl)Nn1cnnc1	·	·	-2%	-21%	·	·	·
Cc1ccc(/C(C#N)=C\c2ccc(N3CCOCC3)o2)cc1	?	25%	1.4µM*	-6%	?	16µM*	13µM*	Sfp PPTase gel=i
CC(=O)OCC(NC(=O)C(C)NC(=O)OC(C)(C)C)C1OC(n2cc(F)c(=O)[nH]c2=O)C(OC(C)=O)C1OC(C)=O (centres undefined)	·	·	21%	·	·	·	·
NCOC(=O)Cc1ccc(Br)cc1	·	-3%	·	·	·	·	·
COc1ccccc1CNC(=O)c1ccc(-c2nc(CN3CCc4ccccc43)c(C)o2)cc1	3%	·	·	-17%	·	·	·
Cc1cc(S(=O)(=O)Nc2ccccc2C(=O)O)ccc1F	-2%	·	·	·	·	·	·
SMILES	Epigenetic reg	IMPase Li cell	Sfp PPTase inh	GCN5L2 inh	NPSR antag	JMJD2E inh	Sfp PPTase conf	others
Cc1ccc(C2CC(=O)Oc3ccc(C(C)(C)C)cc32)cc1 (centres undefined)	-3%	31%	2%	-1%[88.6 µM]	·	·	·
CCOC(=O)c1c(-c2ccc(C)cc2)csc1NC(=O)c1cc(=O)c2ccc(C)cc2o1	1%	·	·	0%	·	·	·
CCn1cc2nc(SCC(=O)Nc3ccccc3F)n(Cc3ccc(C)cc3)c(=O)c2n1	-1%	·	·	-3%	·	·	·
COc1cccc(CNC(=O)CSc2nc3ccccc3nc2Cc2ccc(C)cc2)c1OC	5%	·	·	1%	·	·	·
Cc1ccc(/C=C/C(=O)NCCc2ccccc2)o1	·	·	7.9µM*	-4%	·	·	19µM*
Fc1ccc(Nc2nc(-c3ccoc3)nc3ccccc23)cc1	·	13%	7%	-17%	·	·	·
COc1ccc(O)c(/C=N/NC(=O)c2ccc(CSc3nc(C)cc(C)n3)cc2)c1	0%	5%	-28%	-20%	-4%	?	·
CCc1nnc(NC(=O)c2ccc3ccccc3n2)s1	-1%	28%	?	-7%	-44%	-11%	·
Cc1cc(C)nc(SCNC(=O)c2ccccc2)n1	0%	8%	7.9µM*	25%	-6%[46.1 µM]	-3%	53µM*	Sfp PPTase gel=i
C[C@H](CC[C@@H]1OC1(C)C)C1CC[C@H]2[C@@H]3CC=C4C[C@@H](O)CC[C@]4(C)[C@H]3CC[C@]12C (some centres undefined)	1%	-7%	10%	-19%	·	·	·
COc1ccc(C2CC(c3ccccc3)Oc3cc4c(cc32)OCO4)cc1 (centres undefined)	·	·	45µM*!	·	·	·	·
CCOc1ccc2nc(SCC(=O)c3ccc(C)s3)sc2c1	-1%	27%[38.3 µM]	18µM*	-4%[0.501 µM]	-28%[46.1 µM]	-1%	?	Sfp PPTase gel=i
CCOc1ccccc1NC(=O)c1c(NC(=O)CCC(=O)O)sc2c1CCCCC2	-3%	1%	13µM*	-3%	-48%	-1%	24µM*	Sfp PPTase gel=i
CCOC(=O)c1noc2ncnc(N3CCC(C)CC3)c12	1%	·	·	-5%	·	·	·
CNC[C@H](O)c1ccc(O)c(O)c1	0%	-6%	25µM*!	5%	7%[46.1 µM]	16µM*	?	Sfp PPTase gel=i
O/N=C/c1ccc2ccccc2n1	-1%	·	-10%	-6%	6%	-5%	·
